About 83,000 compounds went through this panel and 20% of them were active in at least one assay; those are over-represented in the sample as a whole.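 Values shown are percent growth following 48 h exposure of cells in 96-well plates to a single concentration of compound; below 10 was considered active.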 Active and inactive are the calls of the source.

This assay concerns NCI-H522 lung. Briefly: NCI-60 one-dose screen, 48 h (100 = growth as untreated, 0 = no growth, -100 = all killed). To be noted: 10 µM.
In the case of `COc1cccc(-c2ccnc(/N=C(\N)Nc3ccc(S(=O)(=O)Nc4nc(C)cc(C)n4)cc3)n2)c1`, the growth was 91.5% (inactive). With `O/N=C(\CSc1nnc(-c2c[nH]c3ccccc23)n1-c1ccccc1)c1ccc(Cl)cc1` the figure was 12.4% (inactive); with `COC(=O)c1c(C(=O)OC)c2n(c1C)[C@@H]([C@@H](C)[C@H]1CC[C@H]3[C@@H]4CCC5=CC(=O)CC[C@]5(C)[C@H]4CC[C@]13C)SC2`, 23.1% (inactive). With `Cc1ccc(-c2cc(C(=O)N=Nc3c(O)[nH]c4ccc(Br)cc34)c3ccccc3n2)cc1` the figure was 78.7% (inactive). With `COc1ccc(-c2c(N)c(=O)n(C)c3ccccc23)cc1`, the growth was 61.1% (inactive). As for `O=c1cc(-c2ccccc2)oc2cc(OCCCNCc3ccccc3)cc(O)c12`, the growth was -62.6% (active). With `COc1cccc2nc(Nc3cccc(NC(=O)c4ccc(CN5CCCN(C)CC5)c(C(F)(F)F)c4)c3)ccc12` the figure was -67.5% (active). For `COc1ccc(-c2cc(-c3cc(C(=O)c4ccc(Br)cc4)n4ccc(C)cc34)nc(N)c2C#N)cc1`, the growth is 89.9% (inactive). The figure for `O=C1CCC(N2Cc3c(NCc4ccc(-c5ccccc5)cc4)cccc3C2=O)C(=O)N1` (configuration not stated) is 82.7% (inactive). The figure for `COc1ccc(CN2[C@@H](C(=O)NCc3ccc(C(=O)NO)cc3)Cc3c([nH]c4ccccc34)[C@@H]2C2CC2)cc1` is -17% (active); for `CCOC(=O)c1c(CSc2ccccc2)n(C)c2cc(CN(C)C)c(O)c(CN(C)C)c12` it is 62.4% (inactive); for `CCOC(=O)CNC(=O)CN(Cc1ccccc1)C(=O)[C@@]1(C)CCC[C@]2(C)[C@H]3C[C@H]4C(C(C)C)=C[C@]3(CC[C@H]21)[C@@H]1C(=O)OC(=O)[C@@H]14` it is 35.6% (inactive). With `CC(=O)Nc1ccc(-c2cn(-c3cccc(C(=O)Nc4cc(C(F)(F)F)cc(C(F)(F)F)c4)c3)nn2)cn1` the figure was -11.2% (active). In the case of `NS(=O)(=O)c1ccc(N=Nc2c(O)n(CC(=O)Nc3ccccc3Br)c3ccccc23)cc1`, the growth was 32.6% (inactive). With `N#Cc1c(Cl)nc(SCc2ccc(F)cc2)nc1-c1ccc(F)cc1`, the growth was 74.6% (inactive). With `CN(C)c1ccc(/C=C/C(=O)c2ccc(NC(=O)CN3C(=O)NC(C)(c4ccccc4)C3=O)cc2)cc1` (configuration not stated) the figure was 78.3% (inactive). As to `Cc1cc(C)nc(NS(=O)(=O)c2ccc(N/C(N)=N/c3nccc(-c4cccs4)n3)cc2)n1`, the growth was 90.5% (inactive). With `COc1ccc(/C=C/C(=O)c2ccc(N3CCN(C)CC3)cc2)c(C(F)(F)F)c1` the figure was 52.8% (inactive).

Take `Clc1ccc(/C=N/Nc2ncnc3sc4c(c23)CCN(Cc2ccccc2)C4)cc1`: the growth was 1.08% (active).

For `COc1cccc(/C=N/NC(=O)c2ccc3nc(-c4ccc(Cl)cc4)[nH]c3c2)c1O`, the growth is -83% (active).

For the compound `COc1ccc(-c2nc(S(=O)(=O)c3ccc(C)cc3)c(S(=O)(=O)CC(=O)N(C)Cc3ccccc3)o2)cc1`, the growth is -1.9% (active).

For the compound `CC1=C2C(=C[C@@](C)(CO)[C@@H]2O)/C(=N\N)[C@](C)(O)C12CC2`, the growth was -62.4% (active). The figure for `CC(=O)c1ccc(Nc2nc(SC(C)C)nc(-c3ccccc3)c2C#N)cc1` is 64.6% (inactive); for `CCN1CCN(Cc2ccc(NC(=O)c3cccc(-n4cc(-c5ccc(NC(C)=O)nc5)nn4)c3)cc2C(F)(F)F)CC1` it is 74.7% (inactive).

Regarding `CC(C)c1ccc(C(=O)Nc2sc3c(c2C(N)=O)CCC(=O)C3=O)cc1`, the growth was 84% (inactive).

Take `COc1cc(C2CC(c3ccc(C)cc3)=Nc3c(N)nc(N)nc3N2)ccc1Oc1nc(Nc2ccc(F)cc2)nc(N(C)C)n1` (configuration not stated): the growth was 87.3% (inactive). With `O=c1c2ccccc2nc(COc2ccccc2)n1/N=C/c1ccc(N2CCCC2)cc1` the figure was 81.7% (inactive). The figure for `CCN1CCN(c2ccc(NC(=O)Nc3ccc4c(c3F)CCN4c3ccnc(C(=O)NC)c3)cc2C(F)(F)F)CC1` is 110% (inactive); for `O=c1[nH]c2ccccc2cc1CSc1ccc(Nc2nccc(-c3ccc4ccccc4c3)n2)cc1` it is 71.5% (inactive); for `O=C(CNc1nc(-c2ccccc2)cs1)Nc1cccc(Cl)c1` it is 4.23% (active). With `O=c1[nH]c2ccccc2cc1CSc1ccc(Nc2nccc(-c3ccc(Cl)cc3)n2)cc1` the figure was 2.64% (active). With `O=C1Nc2cc(-c3ccc(NC(=O)c4cccc([N+](=O)[O-])c4)cc3)ccc2/C1=C/c1ccc[nH]1`, the growth is 84.3% (inactive).

With `COc1ccc(-c2ccc(/C=N/NC(=O)c3[nH]c4ccc(Br)cc4c3-c3ccccc3)o2)cc1`, the growth was -44.1% (active). In the case of `CN1CCN(c2ccc(C(=O)/C=C/c3cc(C(F)(F)F)ccc3Cl)cc2)CC1`, the growth was -60.4% (active). With `COc1ccc(-c2cc(-c3cc(C(=O)c4ccccc4)n4ccc(C)cc34)nc(N)c2C#N)cc1` the figure was 71.5% (inactive).

As for `O=C(Nc1ccc(I)cc1)Nc1nc2ccc([N+](=O)[O-])cc2s1`, the growth was -89.4% (active). The figure for `CCCCCCCCCCCCCCCCCCCC(=O)NCCc1c[nH]c2ccc(O)cc12` is -13.2% (active).

Values taken from PubChem BioAssay (NCI).
